# Source: PubChem BioAssay (EPA / NIEHS)
# Several values for one entry are separate records, joined by “and”; a condition that tells them apart may be missing. Equal values may be shown once. Some compounds were tested as several samples or in several runs, with calls that do not always agree. Activity calls are given as the source filed them. The calls were made as follows: active = hit-call score of the fitted dose curve at least 0.9, where 1 is the maximum; inactive = score below 0.9.
# Assay: ATG_NF_kB_CIS: Attagene CIS-FACTORIAL HepG2 Assay for human Nuclear Factor Kappa B (NF-kB) (AID 2282991)
# Details: HepG2 Attagene cis-factorial NF-kB reporter mRNA; actives raise or lower the signal
# Summary of the method: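 Endogenous transcription factor activity in HepG2 was captured via cis-regulated reporter constructs; after 24 h dosing, reporter mRNA was reverse-transcribed, amplified, fluorescently labelled and sized by capillary electrophoresis, with activity fitted bidirectionally relative to DMSO.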
SMILES,outcome,AC50
CCN(N=O)C(N)=O,inactive,–
CCOP(=O)(OCC)SCCSCC,inactive,–
C=C(C)[C@@H]1CC=C(C=O)CC1,inactive,–
CCOc1cc(C=O)ccc1O,inactive,–
N#Cc1ccncc1,inactive,–
CN(C)c1ccc(N=O)cc1,–,6.42 µM (active)
C=CC(=O)OCC(COC(=O)C=C)(COC(=O)C=C)COC(=O)C=C,–,1.96 µM (active)
CC(C)[C@H](C(=O)OC(C#N)c1cccc(Oc2ccccc2)c1)c1ccc(OC(F)F)cc1 (stereo partly drawn),inactive,–
CN(N=O)C(N)=O,inactive,–
OCCCCO,inactive,–
N#Cc1ccccc1Cl,inactive,–
CNC(=O)N(C)c1nc2ccccc2s1,inactive,–
CCOP(=S)(OCC)O/N=C(\C#N)c1ccccc1,inactive,–
O=c1oc2ccccc2c(O)c1C(CC(O)c1ccc(-c2ccc(Br)cc2)cc1)c1ccccc1 (stereo not drawn),inactive,48.4 µM (active)
CC(F)(F)CC(F)(F)F,inactive,–
O=C(O)C1(c2ccc3c(c2)OC[C@H](Cc2ccc(-c4ccccc4)cc2)[C@H]3O)CCCC1,inactive,–
Clc1cccc(Cl)c1Cl,inactive,–
COc1ccc([N+](=O)[O-])cc1O,inactive,–
OC[C@@H](O)[C@H]1O[C@@H]2O[C@H](C(Cl)(Cl)Cl)O[C@@H]2[C@H]1O,inactive,–
C=CCOC(F)(C(F)(F)F)C(F)(F)F,inactive,–
CC(=O)CN(CC(C)=O)N=O,inactive,–
O=[N+]([O-])c1cc([As](=O)(O)O)ccc1O,inactive,–
CCOC(=O)C(SP(=S)(OC)OC)c1ccccc1 (stereo not drawn),inactive,–
CCC(C)(C#N)N=NC(C)(C#N)CC (stereo not drawn),inactive,–
Cc1ccc(CCl)cc1,inactive,–
CS(=O)(=O)c1ccc(C(=O)C2C(=O)CCCC2=O)c(Cl)c1COCC(F)(F)F,inactive,–

# Assay: ATG_NRF2_ARE_CIS: Attagene CIS-FACTORIAL HepG2 Assay for human Nuclear Factor Erythroid 2 Related Factor 2 (NFR2) response to Antioxidant Response Elements (ARE) (AID 2282992);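 as to AC50: reporter mRNA level measured by RT-PCR and capillary electrophoresis fluorescence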
# Details: HepG2 Attagene ARE/NRF2 reporter, transcription factor activity; actives raise or lower the signal
# Summary of the method: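 Fluorescence intensity of reporter-specific cDNA fragments, separated by capillary electrophoresis, reflects mRNA induction in transfected HepG2 cells at 24 h. Activity is fitted bidirectionally, DMSO serving as baseline.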
SMILES,outcome,AC50
CCN(N=O)C(N)=O,inactive,–
Brc1ccc(Br)cc1,inactive,–
C=C(C)[C@@H]1CC=C(C=O)CC1,–,80.5 µM (active)
CCOc1cc(C=O)ccc1O,inactive,–
CCCCCCCCBr,inactive,–
N#Cc1ccncc1,inactive,–
Clc1cccc(Cl)c1,inactive,–
CN(C)c1ccc(N=O)cc1,–,1.39 µM (active)
FC(F)OCC(F)(F)C(F)(F)F,inactive,–
C=CC(=O)OCC(COC(=O)C=C)(COC(=O)C=C)COC(=O)C=C,inactive,–
CN(N=O)C(N)=O,inactive,–
O=[N+]([O-])c1c2ccccc2cc2ccccc12,–,5 µM (active)
C=CC(F)(C(F)(F)F)C(F)(F)C(F)(F)F (stereo not drawn),inactive,–
OCCCCO,inactive,–
N#Cc1ccccc1Cl,inactive,–
CNC(=O)N(C)c1nc2ccccc2s1,–,14.5 µM (active)
CCOP(=S)(OCC)O/N=C(\C#N)c1ccccc1,–,27.7 µM (active)
O=c1oc2ccccc2c(O)c1C(CC(O)c1ccc(-c2ccc(Br)cc2)cc1)c1ccccc1 (stereo not drawn),inactive,7.57 µM (active)
Cc1cc(Cl)ccc1N,–,27.4 µM (active) and 36.6 µM (active)
O=C(Cl)OCCOCCOC(=O)Cl,inactive,–
CC(F)(F)CC(F)(F)F,inactive,–
Clc1cccc(Cl)c1Cl,inactive,–
COc1ccc([N+](=O)[O-])cc1O,inactive,–
C=CCOC(F)(C(F)(F)F)C(F)(F)F,inactive,–
CC(=O)CN(CC(C)=O)N=O,inactive,–
C=CCc1ccccc1O,inactive,–
O=[N+]([O-])c1cc([As](=O)(O)O)ccc1O,inactive,–
CCOC(=O)C(SP(=S)(OC)OC)c1ccccc1 (stereo not drawn),–,32 µM (active)
CCC(C)(C#N)N=NC(C)(C#N)CC (stereo not drawn),inactive,–
Cc1ccc(CCl)cc1,inactive,–
